Records with an inconclusive call do not appear. The source made the active and inactive calls. Rule for the calls: active = hit-call score of the fitted dose curve at least 0.9, where 1 is the maximum; inconclusive = response in the unintended direction; inactive = score below 0.9.
Assays:
[1] = TOX21_p53_BLA_p2_viability: Viability Assessment in the Tox21 HCT-116 p53 Agonism Beta-lactamase Assay, Phase 2 (AID 2283591);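 note: actives lower the ATP signal meaning cytotoxicity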
Method in brief: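 HCT-116 p53-bla cells (4000/well) rested 5 h at 37C, then received compounds in DMSO (217-fold dilution) for 16 h at 37C, 5% CO2. After the CCF4 read, CellTiter-Glo was added; ATP luminescence was read after 30 min at room temperature.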

[2] = target: Cellular tumor antigen p53 (Homo sapiens) (UniProt P04637); test: TOX21_p53_BLA_p2_ratio: Tox21 HCT-116 p53 Agonism Beta-lactamase Assay, Ratio, Phase 2 (AID 2283592)
Method in brief: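 Gain-of-signal p53 agonism was scored from the beta-lactamase FRET ratio (460/530 nm, 405 nm excitation) in HCT116 cells treated 16 h at 37C, 5% CO2, with DMSO serving as negative control and baseline.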

[3] = TOX21_p53_BLA_p3_viability: Viability Assessment in the Tox21 HCT-116 p53 Agonism Beta-lactamase Assay, Phase 3 (AID 2283593);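 note: cells exposed to compound for 16 h before reading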
Method in brief: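 HCT-116 cells (4000/well) rested 5 h at 37C, then got DMSO compounds by pin tool (217-fold dilution) for 16 h at 37C, 5% CO2. After the bla read, CellTiter-Glo was added and luminescence read at 30 min, room temperature.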

[4] = target: Cellular tumor antigen p53 (Homo sapiens) (UniProt P04637); test: TOX21_p53_BLA_p3_ratio: Tox21 HCT-116 p53 Agonism Beta-lactamase Assay, Ratio, Phase 3 (AID 2283596)
Method in brief: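 HCT116 p53-bla cells (4000/well) given compound in DMSO (217-fold dilution) after 5 h, incubated 16 h at 37C. CCF4-AM substrate 2 h at room temperature; 460/530 nm emission ratio, gain fitted against DMSO.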

[5] = TOX21_p53_BLA_p4_viability: Viability Assessment in the Tox21 HCT-116 p53 Agonism Beta-lactamase Assay, Phase 4 (AID 2283597);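 note: hits lower the luminescence signal meaning cytotoxicity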
Method in brief: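 Following a 16 h exposure at 37C, the treated HCT116 wells were first read for the FRET ratio. They were then lysed with CellTiter-Glo, and ATP luminescence was recorded after 30 min at room temperature.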

[6] = target: Cellular tumor antigen p53 (Homo sapiens) (UniProt P04637); test: TOX21_p53_BLA_p5_ratio: Tox21 HCT-116 p53 Agonism Beta-lactamase Assay, Ratio, Phase 5 (AID 2283599)
Method in brief: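 HCT-116 cells carrying a p53-inducible beta-lactamase reporter were seeded at 4000 cells/well and dosed after 5 h with compound in DMSO (217-fold dilution). After 16 h at 37C, CCF4-AM substrate was added for 2 h, and the 460/530 nm emission ratio was scored as gain-of-signal versus DMSO.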

[7] = TOX21_p53_BLA_p5_viability: Viability Assessment in the Tox21 HCT-116 p53 Agonism Beta-lactamase Assay, Phase 5 (AID 2283600)
Method in brief: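 After the 460/530 nm beta-lactamase measurement, the wells received an ATP-detection luciferase reagent; signal was read 30 min later at RT. Compound treatment lasted 16 h on cells pre-incubated 5 h post-seeding.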

[8] = target: Cellular tumor antigen p53 (Homo sapiens) (UniProt P04637); test: TOX21_p53_BLA_p4_ratio: Tox21 HCT-116 p53 Agonism Beta-lactamase Assay, Ratio, Phase 4 (AID 2283601)
Method in brief: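 HCT116 cells carrying an inducible beta-lactamase reporter were plated at 4000 cells/well, rested 5 h, then exposed to compounds in DMSO (217-fold dilution) for 16 h at 37C. CCF4-AM substrate was loaded 2 h at room temperature; 460/530 nm emission ratio scored gain-of-signal versus DMSO.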

[9] = target: PGR (gene 5241) (UniProt P06401); test: TOX21_PR_BLA_Followup_Agonist_ratio: Tox21 HEK293 Progesterone Receptor (PR) Agonism Beta-lactamase Follow-Up Assay, Ratio (AID 2283933)
Method in brief: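 Agonist-mode follow-up in HEK293T cells carrying a UAS-driven beta-lactamase reporter, grown in 2% charcoal-stripped serum. Compounds act for 16 hr; activity is the ch2/ch1 cleavage ratio, with same-well CellTiter-Glo viability run in parallel.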

[10] = target: PGR (gene 5241) (UniProt P06401); test: TOX21_PR_BLA_Followup_Antagonist_ratio: Tox21 HEK293 Progesterone Receptor (PR) Antagonism Beta-lactamase Follow-Up Assay, Ratio (AID 2283934);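 note: PR-UAS-bla HEK293T cells stimulated with 1 nM R5020 agonist for 16 hr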
Method in brief: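 Antagonist mode used 1 nM R5020 (final) as agonist on a beta-lactamase reporter line in HEK293T cells. Activity was taken from the substrate cleavage ratio after 16 hr exposure.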

[11] = TOX21_PR_BLA_Followup_Agonist_viability: Viability Assessment in the Tox21 HEK293 Progesterone Receptor (PR) Agonism Beta-lactamase Follow-Up Assay (AID 2283935);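 note: signal loss means lower viability so actives are cytotoxic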
Method in brief: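 Multiplexed viability counter-screen: ATP-coupled luciferase signal measured after 30 min at room temperature, following 16 hr compound treatment of PR-UAS-bla HEK293T cells grown in charcoal-stripped serum.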

[12] = TOX21_PR_BLA_Followup_Antagonist_viability: Viability Assessment in the Tox21 HEK293 Progesterone Receptor (PR) Antagonism Beta-lactamase Follow-Up Assay (AID 2283936);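 note: hits lower the luminescence signal meaning cytotoxicity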
Method in brief: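 PR-UAS-bla HEK293T cells (3,000/well, 2% charcoal-stripped FBS) given compound plus R5020 agonist, 16 h at 37C. CellTiter-Glo added after bla read, 30 min at room temperature; luminescence loss indicates cytotoxicity.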

[13] = target: PGR (gene 5241) (UniProt P06401); test: TOX21_PR_LUC_Followup_Antagonist: Tox21 HEK293 Progesterone Receptor (PR) Antagonism Luciferase Follow-Up Assay (AID 2283938);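 note: curve fitted upward as signal gain over DMSO baseline despite antagonist label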
Method in brief: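 Luminescence from ONE-Glo was measured 30 min after reagent addition, following 16 h exposure of HEK293-PR-A-luc cells (3,000/well, plated 5 h earlier) to DMSO-dissolved compounds at 37C; DMSO served as baseline.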

[14] = TOX21_PR_LUC_Followup_Antagonist_viability: Viability Assessment in the Tox21 HEK293 Progesterone Receptor (PR) Antagonism Luciferase Follow-Up Assay (AID 2283940)
Method in brief: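 Cellular ATP, measured with luciferase-coupled CellTiter-Glo, served as the viability endpoint after HEK293-PR-A-luc cells were exposed to test compounds for 16 h at 37C.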

[15] = TOX21_PR_LUC_Followup_Agonist_viability: Viability Assessment in the Tox21 HEK293 Progesterone Receptor (PR) Agonism Luciferase Follow-Up Assay (AID 2283941);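 note: loss of signal means cytotoxicity so actives lower viability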
Method in brief: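 Luminescent ATP quantitation (CellTiter-Glo) serves as the read-out; a drop flags cytotoxic compounds. Cells are HEK293-PR-A-luc grown in 10% charcoal-stripped FBS, plated 3,000/well, and exposed to compound for 16 h.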

Measured: AC50

Sequence of PGR (gene 5241) (P06401 whole entry, looked up): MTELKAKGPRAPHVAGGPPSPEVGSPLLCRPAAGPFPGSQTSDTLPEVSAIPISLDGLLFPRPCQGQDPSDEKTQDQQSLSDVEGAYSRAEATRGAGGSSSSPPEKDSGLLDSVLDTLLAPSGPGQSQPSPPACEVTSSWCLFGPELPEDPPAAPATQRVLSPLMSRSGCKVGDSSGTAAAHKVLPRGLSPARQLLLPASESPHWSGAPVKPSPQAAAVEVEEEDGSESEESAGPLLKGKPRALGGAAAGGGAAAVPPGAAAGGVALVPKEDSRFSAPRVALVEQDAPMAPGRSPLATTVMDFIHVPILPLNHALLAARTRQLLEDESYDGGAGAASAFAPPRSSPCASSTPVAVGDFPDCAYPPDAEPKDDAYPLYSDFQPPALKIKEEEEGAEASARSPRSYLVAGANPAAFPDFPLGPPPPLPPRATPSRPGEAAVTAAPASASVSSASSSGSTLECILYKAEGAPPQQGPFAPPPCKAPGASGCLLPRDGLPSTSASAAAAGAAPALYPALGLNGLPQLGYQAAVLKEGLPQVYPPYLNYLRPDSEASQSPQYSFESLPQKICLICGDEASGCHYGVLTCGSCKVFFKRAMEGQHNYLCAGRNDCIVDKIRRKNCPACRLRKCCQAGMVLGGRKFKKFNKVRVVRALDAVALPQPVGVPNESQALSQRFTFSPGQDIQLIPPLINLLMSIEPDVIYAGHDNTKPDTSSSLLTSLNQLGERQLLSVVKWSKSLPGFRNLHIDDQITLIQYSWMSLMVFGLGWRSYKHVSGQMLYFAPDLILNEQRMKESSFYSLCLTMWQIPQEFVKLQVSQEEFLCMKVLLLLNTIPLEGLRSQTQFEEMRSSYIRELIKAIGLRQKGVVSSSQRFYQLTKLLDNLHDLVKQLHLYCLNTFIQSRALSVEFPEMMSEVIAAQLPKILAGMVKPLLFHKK
Sequence of Cellular tumor antigen p53 (Homo sapiens) (P04637 whole entry, looked up): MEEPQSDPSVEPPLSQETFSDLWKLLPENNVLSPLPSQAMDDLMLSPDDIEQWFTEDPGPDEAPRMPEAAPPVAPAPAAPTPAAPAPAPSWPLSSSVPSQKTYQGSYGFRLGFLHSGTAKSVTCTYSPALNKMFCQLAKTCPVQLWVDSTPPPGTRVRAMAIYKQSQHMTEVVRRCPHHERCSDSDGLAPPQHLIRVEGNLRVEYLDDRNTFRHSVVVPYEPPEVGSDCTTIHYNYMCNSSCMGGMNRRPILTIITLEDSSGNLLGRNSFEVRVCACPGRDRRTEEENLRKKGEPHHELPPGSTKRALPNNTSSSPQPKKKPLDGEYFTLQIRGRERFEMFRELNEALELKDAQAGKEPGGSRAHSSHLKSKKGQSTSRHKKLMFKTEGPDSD

O=C(O)/C=C\C(=O)O
inactive: [1] | [2] | [3] | [4] | [5] | [6] | [7] | [8]

Nc1ccc(Cc2ccc(N)c(Cl)c2)cc1Cl
inactive: [1] | [5] | [6] | [7] | [8]
active: [2] 68.5 µM | [3] 77.1 µM | [4] 71.5 µM

CN[C@@H]1C[C@@H](c2ccc(Cl)c(Cl)c2)c2ccccc21
inactive: [1] | [2] | [3] | [4] | [6] | [7] | [8]
active: [5] 33.9 µM

S=C=Nc1cccc2ccccc12
inactive: [1] | [3] | [4] | [5] | [6] | [7]
active: [2] 38.5 µM | [8] 32.4 µM

CC(=O)C(Cl)Cl
inactive: [1] | [2] | [3] | [4] | [5] | [6] | [7] | [8]

Clc1ccc(CCC(Cn2ccnc2)Sc2c(Cl)cccc2Cl)cc1 (centres undefined)
active: [4] 15.9 µM
inactive: [1] | [2] | [3] | [5] | [6] | [7] | [8]

CCOP(=S)(OCC)Oc1cc(Cl)c(Br)cc1Cl
active: [5] 72.9 µM | [10] 6.49 µM | [13] 5.76 µM
inactive: all other assays above

NCC(O)c1ccc(O)cc1 (centres undefined)
inactive: [1] | [2] | [3] | [4] | [5] | [6] | [7] | [8]

CCCCCl
inactive: [1] | [2] | [3] | [4] | [5] | [6] | [7] | [8]

C[C@]12Cc3nonc3C[C@@H]1CC[C@@H]1[C@@H]2CC[C@@]2(C)[C@H]1CC[C@]2(C)O
active: [3] 25.7 µM | [5] 23 µM | [9] 6.11 µM | [11] 35.1 µM
not listed: [14]
inactive: all other assays above

O=C(O)CC[N+](=O)[O-]
inactive: [1] | [2] | [3] | [4] | [5] | [6] | [7] | [8]

F/C(COc1ccc2c(c1)[nH]c1ccccc12)=C1/CN2CCC1CC2
inactive: [1] | [2] | [3] | [4] | [6] | [7] | [8]
active: [5] 27.3 µM

CCCCCc1cc(O)c2c(c1)OC(C)(C)c1ccc(C)cc1-2
active: [1] 14.4 µM | [2] 22.3 µM | [3] 30.1 µM | [4] 34.4 µM | [5] 14.9 µM | [6] 23.9 µM | [7] 19.8 µM | [8] 29.9 µM

N=C(N)[Se]
inactive: [1] | [2] | [3] | [4] | [5] | [6] | [7] | [8]

C/C(=C\c1csc(C)n1)[C@@H]1C[C@@H]2O[C@]2(C)CCC[C@H](C)[C@H](O)[C@@H](C)C(=O)C(C)(C)[C@@H](O)CC(=O)O1
inactive: [1] | [3] | [5] | [7]
active: [2] 0.0698 µM | [4] 0.0123 µM | [6] 0.732 µM | [8] 0.0121 µM

O=[N+]([O-])c1ccccc1CCl
inactive: [1] | [2] | [3] | [4] | [5] | [6] | [7] | [8]

Oc1cc(Cl)c(Cl)c(Cl)c1Cl
active: [2] 5.97 µM | [3] 22.3 µM | [4] 6.58 µM | [6] 7.24 µM | [8] 7.69 µM
inactive: [1] | [5] | [7]

O=C(O)c1ccccn1
inactive: [1] | [2] | [3] | [4] | [5] | [6] | [7] | [8]

CCCCCc1cc(O)c2c(c1)OC(C)(C)[C@@H]1CCC(C)=C[C@@H]21
active: [1] 24.4 µM | [2] 41.7 µM | [3] 23.4 µM | [4] 40.4 µM | [5] 21.4 µM | [6] 43.1 µM | [7] 32.8 µM | [8] 40 µM

Cc1nnc2n1-c1sc(CCc3ccc(CC(C)C)cc3)cc1C(c1ccccc1Cl)=NC2C (centres undefined)
active: [1] 23 µM | [2] 31 µM | [3] 29 µM | [4] 27.4 µM | [5] 24.8 µM | [6] 39.8 µM | [7] 23 µM | [8] 42.2 µM

S=C=S
inactive: [1] | [2] | [3] | [4] | [5] | [6] | [7] | [8]

CCOC(=O)NC(C)(C)Cc1ccc(Cl)cc1
inactive: [1] | [2] | [3] | [4] | [5] | [6] | [7] | [8]
